Out of some 340,000 compounds screened, about 12,000 (3.5%) were called active. Not shown: some 18% with an inconclusive outcome. This is one part of a sample in which actives are shown more often than they occur. Calls come from the whole dose curve; as a rule, active = well fitted inhibition curve with a large enough effect; inconclusive = small, poorly fitted or top-dose-only effect, or another doubt; inactive = no such curve, though single readings can be large or run the other way.
% is set by controls: 0 for no effect and ±100 for the full control effect.

This test is described as follows: qHTS Assay for Inhibitors of Hepatitis C Virus (HCV). The following applies: Huh7.5.1 HCVcc-Cre infection, luciferase reporter, 44 h; series mostly up to 41.8 µM; activity change, negative = inhibition: at the top concentration. From the text:
Hepatitis C virus (HCV) infects about 200 million people in the world. Many infected people progress to chronic liver disease including cirrhosis with a risk of developing liver cancer. To date, there is no effective vaccine for hepatitis C. Current therapy based on interferon is only effective in about half of the patients and is associated with significant adverse effects. The fraction of people with HCV who can complete a successful treatment is estimated to be no more than 10 percent. Recent development of direct-acting antivirals against HCV, such as protease and polymerase inhibitors, is promising but still requires combination with peginterferon and ribavirin for maximal efficacy. In addition, these agents are associated with high rate of resistance and many have significant side effects. Due to the lack of a culture system for infectious HCV, the search for new HCV drugs has been greatly hampered. […] High-throughput screening (HTS) with an infectious HCV system would cover the complete spectrum of potentially druggable targets in all stages of HCV lifecycle, and would have more biological relevance than other cell-based assays. Moreover, targeting several key processes in the viral life cycle may not only increase antiviral efficacy; more importantly, it may also reduce the capacity of the virus to develop resistance to the compound. The goal of this project is to identify novel HCV inhibitors as new therapies for hepatitis C, using a highly sensitive and specific assay platform which is based on a HCV infectious cell culture system established in the laboratory and adapted for high-throughput HCV drug screen. NIH Chemical Genomics Center [NCGC] NIH Molecular Libraries Probe Centers Network [MLPCN] MLPCN Grant: MH095511 Assay Submitter (PI): Jake Liang, NIDDK
The assay will start with plating 1,000 cells/well in 3 µL volume and culture for 4 h. Then 23 nL of compounds from the library collection will be added to each well, followed by adding 2.5 µL of HCVcc-Cre virus (~ 0.5 moi) and further cultured for 44 h before the luciferase assay. A volume of 4.5 µL luciferase substrates will be added to each well and the plates will be incubated at room temperature for 15 min. and then read for 15 sec. for the luciferase activity
On the technique in general: qHTS replaces the single test concentration by a dilution series.
Regarding `COc1ccc(CN2C(CC(=O)Nc3cccnc3)c3ccc(C(F)(F)F)cc3S2(=O)=O)cc1` (centres undefined), the “activity change, negative = inhibition” value was 5.53% (inactive).

With `CCc1cccc(NC(=S)N(CCN(C)C)C2CCN(C(C)C)CC2)c1`, the Potency is 8.91 µM (active).

Turning to `Cc1cc(C)cc(NC(=O)CN2C(=O)c3ccccc3C2=O)c1`, the “activity change, negative = inhibition” value is -14.1% (inactive).

On to `CCCc1nc2ccccc2c(C(=O)OCc2nnc(-c3cc(OC)c(OC)c(OC)c3)o2)c1CC`, for which the Potency is 2.82 µM (active).

For the compound `CC1(C)Cc2cccc(OCC(=O)NCc3ccccc3)c2O1`, the “activity change, negative = inhibition” value is 3.16% (inactive).

As to `N=c1n(Cc2ccc(Cl)cc2)c2ccccc2n1CC(O)c1ccco1` (centres undefined), the Potency is 11.2 µM (active).

As for `O=C(c1ccc(Cl)s1)N(Cc1nnc(-c2ccccc2Cl)o1)C1CC1`, the “activity change, negative = inhibition” value is 0% (inactive).

Regarding `Cc1ccc(-c2cc(C(=O)N3CCC4(CC3)OCCO4)no2)cc1`, the “activity change, negative = inhibition” value was -6.91% (inactive).

`CC(C)Cn1c(N)c(C(=O)COC(=O)C2CCCN2C(=O)c2cccs2)c(=O)n(C)c1=O` (centres undefined): the “activity change, negative = inhibition” value was 10.3% (inactive).

With `Cc1cccc2nc(CSc3nc4[nH]ncc4c(=O)n3-c3cccc(Cl)c3)cc(=O)n12`, the activity change, negative = inhibition is -0.622% [at 0.335 µM] (inactive).

Consider `COc1cc(OC)cc(-c2c(-c3ccc(F)cc3)c3cc(-c4ccc5cc[nH]c5c4)ccc3n2C)c1`, for which the Potency was 10 µM (active).

As for `CCc1nnc(NS(=O)(=O)c2ccc(NC(=O)c3cccc(OC(F)(F)C(F)F)c3)cc2)s1`, the “activity change, negative = inhibition” value was 14.1% (inactive).

With `Cc1ccc(-c2csc(NC(=O)Cc3cccs3)n2)cc1C`, the “activity change, negative = inhibition” value is -1.69% (inactive).

Consider `COc1cc(/C=N\Nc2nc(-c3cccs3)c(NC(C)=O)s2)ccc1O`, for which the “activity change, negative = inhibition” value was 7.87% (inactive).

With `CCOc1ccc(N2C(=O)CSC2=NC#N)cc1`, the “activity change, negative = inhibition” value is 10.2% (inactive).

Consider `O=C(COC(=O)c1ccc(F)c(S(=O)(=O)N2CCOCC2)c1)NCc1ccc2c(c1)OCO2`, for which the “activity change, negative = inhibition” value is -4.34% (inactive).

On to `COc1ccc(-n2c(C)nc3c(cnn3-c3ccccc3)c2=O)cc1`, for which the Potency was 11.2 µM (active).

With `CCCCOc1ccc(C(=O)NCC(=O)OCC(=O)c2c(N)n(C)c(=O)n(C)c2=O)cc1`, the “activity change, negative = inhibition” value was 8% (inactive).

Consider `CN(C(=O)CSc1nnc(-c2ccc(C(C)(C)C)cc2)n1C)C1CCS(=O)(=O)C1` (centres undefined), for which the “activity change, negative = inhibition” value is 6.07% (inactive).

As for `CNC(=O)C1CC(=O)N(c2ccc(OCC(=O)Nc3ccccc3C)cc2)C1` (centres undefined), the “activity change, negative = inhibition” value is -3.97% (inactive).

Turning to `COC(=O)c1c(NC(=O)CCCC(=O)O)sc2c1CCCCC2`, the “activity change, negative = inhibition” value is -1.74% (inactive).

With `Nc1cc2c(cc1Br)-c1ccc(F)cc1C2=O`, the Potency was 12.6 µM (active).

For `CCSc1nc2sc3c(c2c(=O)n1-c1ccc(C)cc1)CCN(C)C3`, the “activity change, negative = inhibition” value was -7.22% (inactive).

As to `CC(=O)NCCc1nc2cc(NC(=O)c3ccccc3)ccc2n1C`, the “activity change, negative = inhibition” value is 10.2% (inactive).

For the compound `CC[C@]12c3[nH]c4ccc(OC)cc4c3CCN1C(=O)C(CC(=O)NCc1ccco1)C[C@@H]2C(=O)N1CCN(C(=O)C2CC2)CC1` (some centres undefined), the “activity change, negative = inhibition” value is 36.7% (inactive).

Take `C[C@@H]1CN([C@@H](C)CO)C(=O)c2cc(NC(=O)C3CC3)ccc2O[C@H]1CN(C)C`: the “activity change, negative = inhibition” value is 19.1% (inactive).

For `Cn1cc(/C=C/c2nc3ccccc3c(=O)n2-c2cccc([N+](=O)[O-])c2)c2ccccc21`, the “activity change, negative = inhibition” value was 1.56% (inactive).

On to `O=C(NCCc1ccccc1)c1c[nH]c2ccc(F)cc2c1=O`, for which the “activity change, negative = inhibition” value was -7.82% (inactive).

Regarding `CCCCN(C(=O)C1CCC1)c1c(N)n(Cc2ccccc2)c(=O)[nH]c1=O`, the “activity change, negative = inhibition” value is 0.645% (inactive).

With `O=C(C1CCCO1)N1CCN(C(=S)Nc2cccc(Cl)c2)CC1` (centres undefined), the “activity change, negative = inhibition” value is 14.7% (inactive).

On to `C=CCn1c(=O)n(C)c2c(=O)n(C)c(=O)n(C)c21`, for which the “activity change, negative = inhibition” value is 12.5% (inactive).

Turning to `Cc1cccn2c(=O)nc(SCC(=O)NCc3ccccc3Cl)nc12`, the activity change, negative = inhibition is 2.77% [at 8.37 µM] (inactive).

`COc1ccccc1NC(=O)CSc1nc2sc3c(c2c(=O)n1-c1ccccc1)CCN(C)C3`: the “activity change, negative = inhibition” value is -9.03% (inactive).

Take `COc1c(C)c2c(c(O)c1C/C=C(\C)CCC(=O)O)C(=O)OC2`: the Potency is 2 µM (active).

`COc1ccc(-c2n[nH]c(C)c2-c2ccc(OC)c(OC)c2)c(O)c1`: the Potency is 11.2 µM (active).

Turning to `CC(OC(=O)C1CC(=O)N(Cc2ccccc2)C1)C(=O)Nc1ccccc1[N+](=O)[O-]` (centres undefined), the “activity change, negative = inhibition” value is 4.16% (inactive).

Turning to `CC/C(=N\NC(=S)NC(C)C)c1ccc(OC(F)F)cc1`, the Potency was 10 µM (active).

For `CCCCn1c(N)c(N(CC(C)C)C(=O)CSc2ccc([N+](=O)[O-])cc2)c(=O)[nH]c1=O`, the “activity change, negative = inhibition” value was 0.648% (inactive).

Turning to `O=C(COC(=O)c1ccc(F)cc1)Nc1ccc2c(c1)OCO2`, the “activity change, negative = inhibition” value was 2.6% (inactive).

In the case of `O=C(NCc1ccccc1Cl)C(=O)NCC1CCCN1S(=O)(=O)c1cccs1` (centres undefined), the “activity change, negative = inhibition” value was 4.35% (inactive).

Turning to `COc1ccc(C(=O)COC(=O)CN2C(=O)C3CC=CCC3C2=O)c(OC)c1` (centres undefined), the “activity change, negative = inhibition” value is 1.76% (inactive).

Consider `CCn1c(SCC(=O)NCC2CCCO2)nc2cc(S(=O)(=O)N3CCCCC3)ccc21` (centres undefined), for which the “activity change, negative = inhibition” value was -16.5% (inactive).

On to `CCOC(=O)c1ccccc1NC(=O)c1c(N)n(C)c(=O)[nH]c1=O`, for which the “activity change, negative = inhibition” value was 30.5% (inactive).

With `Clc1ccc(Cn2ncc3c(NCc4cccnc4)ncnc32)cc1`, the Potency was 11.2 µM (active).

Consider `COc1cccc(CC(=O)Nc2ccc(-c3csc(C)n3)cc2)c1`, for which the “activity change, negative = inhibition” value is -22.6% (inactive).

`N=c1n(CCc2ccccc2)c2ccccc2n1Cc1ccccc1F`: the Potency was 12.6 µM (active).

Regarding `CCN(c1ccccc1)S(=O)(=O)c1cc(C(=O)NCc2ccccn2)ccc1C`, the “activity change, negative = inhibition” value was -17.6% (inactive).

With `Nc1c(C(=O)OCC(=O)Nc2ccc(OC(F)F)cc2)[nH]c(=O)[nH]c1=O`, the “activity change, negative = inhibition” value is 1.46% (inactive).

`O=C(Nc1ccc(N2CCN(C(=O)c3ccccc3)CC2)c(Cl)c1)c1ncn[nH]1`: the “activity change, negative = inhibition” value is -21.7% (inactive).

Regarding `CC(=O)c1cccc(CN2CCC(CO)(Cc3ccccc3)CC2)c1`, the “activity change, negative = inhibition” value was -1.38% (inactive).

In the case of `CCOC(=O)C1=C(c2ccccc2)NC(=O)NC1c1cc(OCC)c(O)c([N+](=O)[O-])c1` (centres undefined), the “activity change, negative = inhibition” value was 3.05% (inactive).

For `O=C(/C=C/c1ccc(OCc2c(F)cccc2Cl)cc1)N1CCOCC1`, the “activity change, negative = inhibition” value was 4.94% (inactive).

Take `O=C(Nc1ccccn1)C1CCN(S(=O)(=O)c2ccccc2)CC1`: the “activity change, negative = inhibition” value is -29.9% (inactive).

Consider `NS(=O)(=O)c1ccc(CCNC(=O)CN2C(=O)c3ccccc3S2(=O)=O)cc1`, for which the “activity change, negative = inhibition” value is 2.87% (inactive).

Source of the values: PubChem BioAssay AID651820 (National Center for Advancing Translational Sciences (NCATS), 2012).
